Reference: PubChem BioAssay AID651997 (Sanford-Burnham Center for Chemical Genomics, 2013)
About 700 (29%) of roughly 2,400 compounds were called active. A selection follows. A number with no mark means an inactive call.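 Rule for the calls: active = inhibition of at least 50%; inactive = the rest.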

Target: G-protein coupled receptor 183 (Homo sapiens) (UniProt P32249)
Assay: repeat testing of EBI2 arrestin blockers – cell-based, single concentration, luminescence, 7a,25-OHC stimulation, confirmation (AID 651997)
Settings: EBI2 beta-arrestin luminescence, 7a,25-OHC antagonism; at 5 µM; stronger effect = higher value

G-protein coupled receptor 183 (Homo sapiens), sequence (P32249 whole entry, looked up): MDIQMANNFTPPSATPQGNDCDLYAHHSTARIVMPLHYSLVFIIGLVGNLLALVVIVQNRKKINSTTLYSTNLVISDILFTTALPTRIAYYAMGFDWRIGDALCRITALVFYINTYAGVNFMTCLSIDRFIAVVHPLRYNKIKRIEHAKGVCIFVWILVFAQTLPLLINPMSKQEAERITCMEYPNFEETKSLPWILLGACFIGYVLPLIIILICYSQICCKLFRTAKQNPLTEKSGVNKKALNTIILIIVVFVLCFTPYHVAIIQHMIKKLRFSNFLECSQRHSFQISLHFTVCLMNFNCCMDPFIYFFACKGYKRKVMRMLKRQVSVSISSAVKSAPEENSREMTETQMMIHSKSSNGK

SMILES	inhibition
COc1ccccc1CCNC(=O)C1CCN(C(=O)/C=C/c2ccccc2)CC1	64.2% (active)
COc1cccc(NC(=O)Cn2c3ccc(F)cc3c3nc4n(c(=O)c32)CCS4)c1	41.9%
Cc1ccc(N2CC(C(=O)Nc3ccc(S(=O)(=O)N4CCCC4)cc3)CC2=O)cc1C (configuration not stated)	34.7%
COc1ccc(-c2nc(N)ncc2-c2ccc(Cl)cc2)c(O)c1	58.9% (active)
CC(C)Cc1ccc(-c2cc3nc(NCc4cccc(Cl)c4)ccn3n2)cc1	51.8% (active)
COc1cccc(NC(=O)Cn2c3ccccc3c3nc4n(c(=O)c32)CCS4)c1	30.1%
COc1ccc(/C=N/N=C/c2c[nH]c(=O)c(C#N)c2Nc2ccccc2)cc1	79.2% (active)
Cc1ccc(-c2nn(-c3ccccc3)cc2/C=C/C(=O)Nc2cccc(S(N)(=O)=O)c2)cc1	25.3%
CC(C)N(Cc1ccccc1)C(=S)Nc1ccc(OC(F)F)cc1	24.2%
CCC(C)(C)NC(=O)c1cc([N+](=O)[O-])ccc1N1CCCCC1	42.4%
Cc1ccc(S(=O)(=O)NCCNC(C)c2ccc(Br)cc2)cc1 (configuration not stated)	9.45%
CN(Cc1ccc(F)cc1)C(=O)COc1ccc2ccccc2c1	84% (active)
CC(=O)/C(=N\Nc1ccc(Cl)cc1Cl)Sc1cccc2cccnc12	43.2%
Cc1ccc(OCC(=O)N2CCN(S(=O)(=O)c3ccc(Cl)s3)CC2)cc1C	79% (active)
Cc1cccc(-n2c(O)c(C=Nc3ccccc3N)c(=O)[nH]c2=O)c1	13.2%
Cc1ccc(OCC(=O)N2CCN(C(=O)c3cccnc3)CC2)cc1	17.6%
CCCC1CCC(=NNC(=S)NCCc2ccccc2)CC1 (configuration not stated)	23.4%
CCC1Nc2ncnc(N3CCN(c4ccccc4)CC3)c2N(Cc2ccc(Cl)cc2)C1=O (configuration not stated)	86.9% (active)
O=C(Nc1ncc2c(n1)CC(c1ccco1)CC2=O)c1ccc(Cl)cc1 (configuration not stated)	10.5%

SMILES	inhibition
CCOc1ccc(CN(Cc2ccco2)S(=O)(=O)c2ccc(-n3cnnn3)c(OC)c2)cc1	24.7%
CC(=O)c1nn(-c2ccc(C)cc2)cc1C(=O)c1cccc(Br)c1	45.6%
CN1CCc2ccccc2C1Cc1ccccc1NC(=O)c1sc2ccccc2c1Cl (configuration not stated)	14%
Cc1ccc(CSCCNC(=O)CN(c2ccc(F)cc2)S(C)(=O)=O)cc1	23.3%
COc1ccc([C@H]2CC(=O)C=C(/C=C/c3ccc(Cl)cc3)C2)cc1	20.8%
Cc1ccc(OCCNC(=O)CCNS(=O)(=O)c2ccc(Br)cc2)cc1	17.6%
COc1ccc(/C=C/C(=O)c2ccc(OC)cc2O)cc1	41.6%
CCCCC(=O)N(C)c1c(CC)nc2c(OCc3ccc(Cl)cc3Cl)cccn12	35.5%
Cc1ccc(O/C=C2\OC(=O)c3ccccc32)cc1	16%
Cc1ccc(S(=O)(=O)N2CCN(CC(=O)N/N=C/c3ccc(Br)s3)CC2)cc1	41.9%
O=C(COc1ccc(Cl)cc1)N1CCN(S(=O)(=O)c2ccc(Cl)cc2)CC1	72.8% (active)
COc1ccc(OCC(=O)N2CCN(C(=O)COc3ccccc3)CC2)cc1	24.9%
Fc1ccccc1/C=N/Nc1cc(N2CCCCC2)ncn1	55% (active)
Cc1ccc(-n2ncc3c(=O)n(-c4ccc(C)c(C)c4)c(-c4ccco4)nc32)cc1	16.7%
O=C(c1cc(=O)c2ccccc2o1)N1CCN(c2ccccc2)CC1	20.1%
O=C(C(c1ccccc1)c1ccccc1)N1CCN(CC(O)COc2ccccc2)CC1 (configuration not stated)	15.3%
COc1ccc(OC)c(C(=O)c2coc3ccc(O)c(CN4CCOCC4)c23)c1	22.3%
Cc1cc(C)c2c(=O)n3c(nc2c1)C(CC(C)C)NC(=O)c1cc2ccccc2cc1-3 (configuration not stated)	61.4% (active)
Cc1cccc(NC(=O)CN2CCN(C(=O)C3CCN(C(=O)/C=C/c4ccccc4)CC3)CC2)c1C	45%

SMILES	inhibition
COc1ccccc1N1CCN(C(=O)c2cc(-c3ccc(Br)cc3)on2)CC1	20.4%
O=C(c1cc2ccccc2o1)N1CCN(S(=O)(=O)c2ccc(Cl)s2)CC1	70.7% (active)
COc1ccc(Nc2cc(Sc3ccc(OC)cc3)ncn2)cc1	25.1%
COc1ccc(C(C(=O)NC2CCCCC2)N(C(=O)c2snc(C(N)=O)c2N)c2ccccc2OC)cc1 (configuration not stated)	57% (active)
O=C(/C=C/c1cccc(C(F)(F)F)c1)N1CCN(c2ccccn2)CC1	28.2%
O=C(COc1ccc(Cl)cc1)N1CCN(c2cccc(C(F)(F)F)c2)CC1	68% (active)
O=C(/C=C/c1ccc(Cl)cc1)N1CCN(c2ccccc2[N+](=O)[O-])CC1	88.6% (active)
Cc1nc(-c2ccccc2)sc1C(=O)/C=C/c1ccccc1	52.2% (active)
N#CC(=C1CCCC1)c1nc(-c2ccc(Cl)cc2)cs1	54.8% (active)
COc1ccc(-n2c(Cc3cccn3C)nnc2SCC(=O)Nc2cc(C)cc(C)c2)cc1	7.81%
Cc1ccc2oc(=O)c3cnn(CC(=O)N(Cc4ccco4)C4CCCCC4)c3c2c1	76.3% (active)
COc1ccc(OCC(=O)N2CCN(C(=O)c3cccs3)CC2)cc1	30.8%
COc1ccccc1N1CCN(C(=O)c2cc(=O)c3cc(C)ccc3o2)CC1	76% (active)
CCCCN=C1C([N+](=O)[O-])=CC=C2C1=NC1(CCCCC1)N2O	38.6%
COc1ccc(CNC(=O)CN(c2ccc(OC)c(Cl)c2)S(=O)(=O)c2ccc(C)cc2)cc1	6.43%
O=C(NCc1ccc(Cl)cc1)C1CCN(S(=O)(=O)c2cccs2)CC1	23%
CCOC(=O)N1CCN(C(=O)COc2ccc(Cl)cc2C)CC1	30.2%
COc1ccc(-c2cc(C3CCN(c4ncccc4[N+](=O)[O-])CC3)[nH]n2)cc1	32.3%
O=C(CSc1ccccc1)Nc1cc(Cl)ccc1Oc1ccccc1	45%
